We go through eight molecules from PubChem BioAssay.

SMILES strings stand for the structures.

This assay is described as follows: compound effects on hepatocellular carcinoma cell viability – HepG2, calcein-AM fluorescence, 48 h, basal, profiling panel (AID 1164). Also: test concentration not given here. The settings on record: higher = more signal.
As for `CC1CC/C=C\[C@H]2OC34C=CCN(CCN5CCOCC5)C(=O)[C@H]3N(CCO)C(=O)[C@@H]4C2C(=O)O1` (stereo partly drawn), the z-score was -0.186.
The figure for `C=CCOC(=O)[C@H]1[C@@H]2C(=O)O[C@@H](c3ccccc3)[C@@H](c3ccccc3)N2[C@@H](c2ccc(OCCOC(=O)[C@H]3C[C@H]4C(=O)N[C@@H](Cc5ccccc5)C(=O)N4[C@H]3c3ccc(O)cc3)cc2)[C@]12C(=O)Nc1ccc(I)cc12` is 1.16; for `COc1ccc(C#Cc2ccc3c(c2)[C@]2(C(=O)N3)[C@H](C(=O)N3CCc4cc(OC)c(OC)cc4C3)[C@H]3C(=O)O[C@H](c4ccccc4)[C@H](c4ccccc4)N3[C@@H]2c2ccc(O)cc2)cc1` it is 0.615; for `O=C1O[C@@H](c2ccccc2)[C@@H](c2ccccc2)N2[C@@H](c3ccccc3OCCO)[C@]3(C(=O)Nc4ccccc43)[C@@H](C(=O)NC[C@H](O)c3ccccc3)[C@H]12` it is -3.94.
As for `C[C@]1(C(=O)NC2CC2)c2ccccc2C(=O)N(Cc2ccc(OC(F)(F)F)cc2)[C@H]1c1ccc(CO)cc1`, the z-score was 0.415.
On to `NC(=O)NCC#Cc1ccc2c(c1)[C@]1(C(=O)N2)[C@H](C(=O)Nc2nc3ccccc3s2)[C@H]2C(=O)O[C@H](c3ccccc3)[C@H](c3ccccc3)N2[C@@H]1c1ccc(O)cc1`, for which the z-score was 0.28.
The same measure for `COc1ccc(CCNC(=O)[C@@]2(Sc3ccc(C)cc3)CC(=O)N(Cc3cc(C(F)(F)F)cc(C(F)(F)F)c3)[C@@H]2c2ccc(CO)cc2I)cc1`: 0.0649; for `CN(C)CCCNC(=O)[C@@H]1c2ccccc2C(=O)N(Cc2ccc(OC(F)(F)F)cc2)[C@H]1c1ccc(CO)cc1`: -0.0979.
